Reference: PubChem BioAssay (NCATS)
Records with an inconclusive call do not appear. Activity calls are given as the source filed them. Calls come from the whole dose curve; as a rule, active = well fitted curve in the direction sought with a large enough effect; inconclusive = small, poorly fitted or top-dose-only effect, or another doubt; inactive = no such curve, though single readings can be large; an effect the other way counts as inactive or inconclusive.

Key:
[1] = biological target: Metallo-beta-lactamase type 2 (Klebsiella pneumoniae) (UniProt C7C422); experiment: qHTS to identify inhibitors of the New Delhi Metallo-beta-lactamase (NDM): assay validation screen against the NCATS LOPAC Collection (AID 1794843);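 note: nitrocefin turnover by NDM-1 measured as 485 nm absorbance at plateau; series mostly up to about 38 µM; % is set by controls: 0 for no effect and ±100 for the full control effect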
Metallo-beta-lactamase type 2 (Klebsiella pneumoniae), sequence (C7C422 whole entry, looked up): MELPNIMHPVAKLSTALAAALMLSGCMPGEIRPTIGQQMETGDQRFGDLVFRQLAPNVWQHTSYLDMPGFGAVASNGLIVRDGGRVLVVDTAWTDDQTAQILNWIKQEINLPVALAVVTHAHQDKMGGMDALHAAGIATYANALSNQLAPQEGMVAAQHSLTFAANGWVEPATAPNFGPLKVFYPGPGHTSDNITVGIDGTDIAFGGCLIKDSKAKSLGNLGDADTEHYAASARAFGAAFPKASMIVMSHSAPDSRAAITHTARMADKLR
Outline: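 NDM-1 at 2 nM final in 50 mM HEPES pH 7.0 with 1 uM ZnSO4 and 0.01% Tween20 was preincubated with library compounds in DMSO. Nitrocefin (50 uM stock) was then added, and absorbance at 485 nm was read at the kinetic plateau.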

[2] = biological target: Glutathione peroxidase 1 (Homo sapiens) (UniProt P07203); experiment: Primary qHTS Assay for Inhibitors of Recombinant Selenoprotein Glutathione Peroxidase 1 (GPX1) (AID 1845191); note: nearly all actives have a fitted effect of over 65% in size
Glutathione peroxidase 1 (Homo sapiens), sequence (P07203 whole entry, looked up): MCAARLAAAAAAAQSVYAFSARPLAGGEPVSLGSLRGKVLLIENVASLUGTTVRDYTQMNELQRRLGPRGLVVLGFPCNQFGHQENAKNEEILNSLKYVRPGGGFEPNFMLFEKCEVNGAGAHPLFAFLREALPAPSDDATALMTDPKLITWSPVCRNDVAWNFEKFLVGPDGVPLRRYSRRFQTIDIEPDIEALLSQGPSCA
Outline: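 GR-coupled assay: compounds preincubated 30 min at room temperature with GPX1, then reaction started with CHP; final 10 nM GPX1, 1 mM GSH, 0.5 mM CHP, 0.5 mM NADPH, 100 nM GR, 0.01% BSA, pH 7.5 Tris buffer. NADPH fluorescence (340/450 nm) read at 0 and 15 min.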

[3] = biological target: Phospholipid hydroperoxide glutathione peroxidase GPX4 (Homo sapiens) (UniProt P36969); experiment: Primary qHTS Assay for Inhibitors of Recombinant Selenoprotein Glutathione Peroxidase 4 (GPX4) (AID 1845192); note: nearly all actives have a fitted effect of over 65% in size
Phospholipid hydroperoxide glutathione peroxidase GPX4 (Homo sapiens), sequence (P36969 whole entry, looked up): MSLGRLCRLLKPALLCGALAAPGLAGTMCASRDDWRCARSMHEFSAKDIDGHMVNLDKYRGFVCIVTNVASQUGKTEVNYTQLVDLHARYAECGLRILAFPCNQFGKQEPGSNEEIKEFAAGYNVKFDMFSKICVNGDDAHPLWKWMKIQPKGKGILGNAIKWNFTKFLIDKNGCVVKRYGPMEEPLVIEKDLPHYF
Outline: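 GR-coupled assay: recombinant GPX4 preincubated 30 min with compound at room temperature; final 200 nM GPX4, 1 mM GSH, 0.5 mM cumene hydroperoxide, 0.5 mM NADPH, 100 nM GR, 0.01% BSA, pH 7.5 Tris. NADPH fluorescence (340/450 nm) read at 0 and 15 min.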

[4] = HepG2 viability counterscreen (readout 1: protease activity) against the NCATS DSHEA and TCM libraries (AID 1794841);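 note: cells exposed to compounds for about 24 h before the protease read; 0% is about no effect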
Outline: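 1,000 HepG2 cells/well, 4 h attach; compounds ~24 h, 37C/5% CO2. Readout 1: GF-AFC 25 uM final, 30 min, fluorescence 380/510 nm. Readout 2: CellTiter-Glo, 30 min RT, luminescence.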

[5] = biological target: Cytochrome P450 3A4 (Homo sapiens) (UniProt P08684); experiment: qHTS for inhibitors of CYP3A4 against the NCATS DSHEA and TCM libraries (AID 1919971);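 note: % is set by controls: 0 for no effect and ±100 for the full control effect; inhibition lowers luminescence from luciferin made by CYP3A4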
Cytochrome P450 3A4 (Homo sapiens), sequence (P08684 whole entry, looked up): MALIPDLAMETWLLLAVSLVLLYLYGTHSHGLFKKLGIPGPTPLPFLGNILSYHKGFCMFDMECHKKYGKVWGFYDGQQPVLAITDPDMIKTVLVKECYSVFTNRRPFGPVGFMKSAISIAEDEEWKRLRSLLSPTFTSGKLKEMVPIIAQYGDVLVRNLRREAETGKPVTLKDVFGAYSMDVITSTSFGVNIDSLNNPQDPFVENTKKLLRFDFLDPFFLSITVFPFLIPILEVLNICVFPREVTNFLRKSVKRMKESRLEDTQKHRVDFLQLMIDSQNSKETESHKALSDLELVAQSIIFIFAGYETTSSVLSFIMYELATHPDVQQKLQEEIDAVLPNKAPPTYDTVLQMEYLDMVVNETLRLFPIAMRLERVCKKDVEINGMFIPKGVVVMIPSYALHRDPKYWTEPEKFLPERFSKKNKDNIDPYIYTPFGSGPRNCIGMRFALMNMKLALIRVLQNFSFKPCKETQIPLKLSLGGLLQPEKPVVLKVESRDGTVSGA
Outline: (§1)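 Luminescent P450-Glo format: compounds preincubated 15 min with enzyme and luciferin substrate, reaction run 30-45 min after NADPH regeneration solution. Intraplate controls: ketoconazole for CYP3A4 and CYP2C19, sulfaphenazole for CYP2C9.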

[6] = biological target: Cytochrome P450 2D6 (Homo sapiens) (UniProt P10635); experiment: qHTS for inhibitors of CYP2D6 against the NCATS DSHEA and TCM libraries (AID 1919972); note: % is set by controls: 0 for no effect and ±100 for the full control effect
Cytochrome P450 2D6 (Homo sapiens), sequence (P10635 whole entry, looked up): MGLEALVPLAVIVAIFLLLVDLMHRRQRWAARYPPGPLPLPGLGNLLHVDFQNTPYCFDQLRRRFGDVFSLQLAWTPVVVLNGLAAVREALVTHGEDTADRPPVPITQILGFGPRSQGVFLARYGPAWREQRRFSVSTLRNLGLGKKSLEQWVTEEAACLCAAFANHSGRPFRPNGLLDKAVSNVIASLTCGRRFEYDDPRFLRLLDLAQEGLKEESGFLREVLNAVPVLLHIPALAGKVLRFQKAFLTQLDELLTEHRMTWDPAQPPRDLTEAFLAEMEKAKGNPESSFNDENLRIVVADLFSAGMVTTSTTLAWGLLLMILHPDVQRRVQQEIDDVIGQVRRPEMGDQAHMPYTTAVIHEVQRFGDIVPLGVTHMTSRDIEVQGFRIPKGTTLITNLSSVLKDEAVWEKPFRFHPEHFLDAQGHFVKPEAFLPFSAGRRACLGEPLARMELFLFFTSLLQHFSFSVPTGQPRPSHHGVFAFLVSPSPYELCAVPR
Outline: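 Luminescent P450-Glo read-out of CYP2D6 turnover of a luciferin substrate after NADPH-driven reaction of 30-45 min at room temperature. Compounds were first preincubated 15 min with enzyme at titrated concentrations; quinidine was the intraplate control.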

[7] = biological target: Cytochrome P450 2C9 (Homo sapiens) (UniProt P11712); experiment: qHTS for inhibitors of CYP2C9 against the NCATS DSHEA and TCM libraries (AID 1919973);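 note: luminogenic pro-luciferin CYP2C9 substrate turned into luciferin with NADPH regeneration; series mostly up to about 34 µM; % is set by controls: 0 for no effect and ±100 for the full control effect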
Cytochrome P450 2C9 (Homo sapiens), sequence (P11712 whole entry, looked up): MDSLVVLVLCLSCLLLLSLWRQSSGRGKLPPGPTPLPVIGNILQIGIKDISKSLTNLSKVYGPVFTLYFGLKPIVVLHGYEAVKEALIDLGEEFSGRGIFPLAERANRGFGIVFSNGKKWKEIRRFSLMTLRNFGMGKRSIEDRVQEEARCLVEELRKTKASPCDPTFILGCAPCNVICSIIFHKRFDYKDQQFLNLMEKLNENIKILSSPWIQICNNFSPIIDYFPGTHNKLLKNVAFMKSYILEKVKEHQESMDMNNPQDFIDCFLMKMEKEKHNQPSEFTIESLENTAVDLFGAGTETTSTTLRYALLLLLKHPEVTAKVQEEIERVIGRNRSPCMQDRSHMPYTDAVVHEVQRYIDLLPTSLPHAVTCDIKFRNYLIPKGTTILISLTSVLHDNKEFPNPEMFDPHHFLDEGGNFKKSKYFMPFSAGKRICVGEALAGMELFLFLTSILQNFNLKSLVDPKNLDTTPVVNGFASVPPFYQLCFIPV
Outline: as §1

[8] = KB-3-1 P-gp reporter qHTS against the NCATS DSHEA and TCM libraries (AID 1919975); note: 0% is about no effect
Outline: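 CellTiter-Glo luminescence viability readout; KB-3-1 parental cells, 500/well, attached ~4 h, then compound for ~72 h, 37C, 5% CO2. Bortezomib intraplate control.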

[9] = qHTS Counterscreen for compound interference against the NCATS DSHEA and TCM libraries (AID 1919978); details: firefly luciferase detection reagent interference, luminescence;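 note: compounds preincubated with 1 µM D-luciferin or buffer before detection reagent; % of control where 0% means no effect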
Outline: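 Luminescence counterscreen for detection-kit interference: compounds at 19.5 nM–39.8 uM final, 15 min RT with 1 uM D-luciferin or buffer only; detection reagent added, 30 min RT, then read.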

[10] = Dual reporter qHTS for agonist of Pregnane X Receptor (hPXR) against the NCATS DSHEA and TCM libraries: Fluorescence readout (AID 1920058); note: 0% is about no effect
Outline: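 hPXR-Luc HepG2 cells, 2000/well in charcoal-stripped serum, attached 5 h, dosed for ~24 h at 37 °C. Fluorescence read is CellTiter-Fluor viability (Ex/Em 405/540 nm); rifampicin positive, tetraoctyl ammonium bromide (92 µM) cytotoxicity controls.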

[11] = biological target: Nuclear receptor subfamily 1 group I member 2 (Homo sapiens) (UniProt O75469); experiment: Dual reporter qHTS for agonist of Pregnane X Receptor (hPXR) against the NCATS DSHEA and TCM libraries: Luminescence readout (AID 1920059); note: 0% is about no effect
Nuclear receptor subfamily 1 group I member 2 (Homo sapiens), sequence (O75469 whole entry, looked up): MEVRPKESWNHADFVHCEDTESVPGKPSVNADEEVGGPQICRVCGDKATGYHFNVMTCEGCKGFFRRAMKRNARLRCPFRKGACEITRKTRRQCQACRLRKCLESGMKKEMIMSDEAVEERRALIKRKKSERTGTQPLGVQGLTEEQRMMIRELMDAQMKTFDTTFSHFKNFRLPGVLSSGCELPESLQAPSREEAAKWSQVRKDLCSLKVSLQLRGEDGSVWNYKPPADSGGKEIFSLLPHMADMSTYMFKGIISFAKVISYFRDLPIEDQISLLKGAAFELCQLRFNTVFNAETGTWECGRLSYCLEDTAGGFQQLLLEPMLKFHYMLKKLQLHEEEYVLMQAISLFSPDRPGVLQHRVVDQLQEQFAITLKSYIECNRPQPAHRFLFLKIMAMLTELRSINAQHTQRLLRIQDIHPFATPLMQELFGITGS
Outline: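 hPXR-Luc HepG2 cells, 2000/well in 5% charcoal-stripped FBS medium, attached 5 h, then exposed 24 h at 37C to compounds. Viability by CellTiter-Fluor, then luciferase luminescence with ONE-Glo.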

[12] = Dual reporter qHTS for antagonist of Pregnane X Receptor (hPXR) against the NCATS DSHEA and TCM libraries: Fluorescence Readout (AID 1920061); note: 0% is about no effect
Outline: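 Antagonist mode: rifampicin 2 uM final co-added with compounds to hPXR-LucHepG2 cells for 24 h at 37C. Viability by CellTiter-Fluor, Ex/Em 405/540 nm, 1 h; reporter by ONE-Glo luminescence.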

[13] = biological target: Luciferin 4-monooxygenase (Photinus pyralis) (UniProt P08659); experiment: Primary firefly luciferase (FLuc) qHTS assay for identification of artifact compounds. (AID 1845220); details: outcome: dose series up to 54.1 µM; note: nearly all actives have a fitted effect of over 60% in size
Outline: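 Enzymatic FLuc inhibition assay: compounds pre-exposed to luciferin/ATP (10 uM each) for 15 min, then purified P. pyralis enzyme at 10 nM added. Read-out: luminescence at 5 min.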

[14] = Primary fluorescence-based thiol-reactive (MSTI) qHTS assay for identification of artifact compounds. (AID 1845221);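 note: series mostly up to about 54 µM; thiol-reactive compounds lower the probe fluorescence signal; nearly all actives have a fitted effect of over 65% in size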
Outline: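 Probe: MSTI 4 uM, PBS pH 7.4, 2% DMSO. Incubation 1 h, RT, light-protected. Readout fluorescence 525/598 nm.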

[15] = tested on: Nanoluciferase (engineered Oplophorus gracilirostris luciferase); experiment: Primary Nanoluciferase (NLuc) qHTS assay for identification of artifact compounds. (AID 1845222);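 note: NLuc secreted into diluted conditioned medium of S16 cells; series mostly up to about 54 µM; 0% = DMSO and -100% = no enzyme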
Outline: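 S16 cell supernatant NLuc, 1:55; cpds qHTS; 15 min RT dark; Nano-Glo substrate 1:100, 5 min; luminescence; Hill fit of % inhibition.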

[16] = Primary redox qHTS assay for identification of artifact compounds. (AID 1845223);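 note: 0% = DMSO and 100% = reference compound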
Outline: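 Amplex Red (25 uM) and HRP (250 mU/mL) in HBSS, with compounds for 15 min, then 250 uM DTT for 30 min, room temperature, dark. Fluorescence 525/598 nm read; normalized to DMSO and 10 uM DA3003; Hill fit.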

CN1C2CCC1CC(OC(=O)c1c[nH]c3ccccc13)C2 (stereo not drawn)
inactive: outcome [1] | Potency [2] | Potency [3]

C[N+]1(CCCCC[N+]2(C)CCCC2)CCCC1
inactive: outcome [1] | Potency [2] | Potency [3]

CC(C)C[C@H]1C(=O)N2CCC[C@H]2[C@]2(O)O[C@](NC(=O)[C@@H]3C=C4c5cccc6[nH]c(Br)c(c56)C[C@H]4N(C)C3)(C(C)C)C(=O)N12
inactive: outcome [1] | Potency [2] | Potency [3]

Nc1ccc(C(=O)O)cc1
inactive: outcome [4] | Potency [2] | outcome [5] | outcome [6] | outcome [7] | outcome [8] | max response [9] -2.08% | outcome [10] | outcome [11] | outcome [12]

COc1cc2c(cc1OC)[C@@H]1CC(=O)[C@@H](CC(C)C)CN1CC2
inactive: Potency [2] | Potency [3]

CC1=C(C(=O)OC(C)C)C(c2cccc([N+](=O)[O-])c2)C(C(=O)OC2CN(C(c3ccccc3)c3ccccc3)C2)=C(N)N1 (stereo not drawn)
inactive: Potency [2] | Potency [3]

O=C1c2ccccc2C(=O)C1c1ccccc1
inactive: Potency [2] | Potency [3]

Cc1ccnc(NS(=O)(=O)c2ccc(N)cc2)n1
inactive: Potency [2] | Potency [3]

CN1CCN(CCCN2c3ccccc3Sc3ccc(S(=O)(=O)N(C)C)cc32)CC1
inactive: Potency [2] | Potency [3]

CN1C(CCl)Nc2cc(Cl)c(S(N)(=O)=O)cc2S1(=O)=O (stereo not drawn)
inactive: Potency [2] | Potency [3] | outcome [13] | Potency [14] | Potency [15] | outcome [16]

CCCSS/C(CCO)=C(\C)N(C=O)Cc1cnc(C)nc1N
inactive: Potency [2] | Potency [3]

CC(=O)OCC(=O)[C@@]1(OC(C)=O)[C@@H](C)C[C@H]2[C@@H]3C[C@H](F)C4=CC(=O)C=C[C@]4(C)[C@@]3(F)[C@@H](O)C[C@@]21C
inactive: Potency [2] | Potency [3]

CCOC(=O)OC(C)OC1=C(C(=O)Nc2ccccn2)N(C)S(=O)(=O)c2ccccc21 (stereo not drawn)
inactive: Potency [2] | Potency [3]

NC(CO)(CO)CO
inactive: Potency [2] | Potency [3]

CCCCC1=NC2(CCCC2)C(=O)N1Cc1ccc(-c2ccccc2-c2nn[nH]n2)cc1
inactive: Potency [2] | Potency [3]

OC(CCN1CCCCC1)(c1ccccc1)c1ccccc1
inactive: Potency [2] | Potency [3]

O=C(OCCOCCO)c1ccccc1Nc1cccc(C(F)(F)F)c1
inactive: Potency [2] | Potency [3] | outcome [13] | Potency [14] | Potency [15] | outcome [16]

Cc1onc(-c2c(Cl)cccc2Cl)c1C(=O)N[C@@H]1C(=O)N2[C@@H]1SC(C)(C)[C@@H]2C(=O)O
inactive: Potency [2] | Potency [3] | outcome [13] | Potency [14] | Potency [15]
